{
  "source": "the supplement of paper PMC8728848",
  "test_in_all_cases": "glycan array binding signal (z-score within array); higher = stronger binding",
  "conditions_in_all_cases": "glycan notation: IUPAC condensed, linker removed",
  "key": {"[1]": {"biological_target": "Fuc(a1-2)Gal(b1-4)[Fuc(a1-3)]GlcNAc", "outline": "(§1)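 Glycan array data came from 3228 arrays in the Consortium for Functional Glycomics database, and only arrays with an available protein sequence were kept. Glycan names were put into IUPAC-condensed notation, and columns mapping to the same glycan were averaged. The binding signal is a within-array Z-score, averaged across arrays of one protein sequence run at different concentrations or buffers and across linkers. A negative Z-score can be read as non-binding.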"}, "[2]": {"biological_target": "Fuc(a1-2)[Gal(a1-4)]Gal(b1-4)GalNAc", "outline": "as §1"}, "Gal(a1-2)Gal": {"biological_target": "Gal(a1-2)Gal", "outline": "as §1"}, "Gal(a1-3)Gal(b1-3)GlcNAc": {"biological_target": "Gal(a1-3)Gal(b1-3)GlcNAc", "outline": "as §1"}, "Gal(a1-4)GlcNAc": {"biological_target": "Gal(a1-4)GlcNAc", "outline": "as §1"}, "[3]": {"biological_target": "Gal(b1-3)[Neu5Ac(a2-6)]GlcNAc", "outline": "as §1"}, "[4]": {"biological_target": "Gal(b1-4)GlcNAc(b1-2)Man(a1-3)[Gal(b1-4)GlcNAc(b1-2)Man(a1-6)]Man(b1-4)GlcNAc(b1-4)GlcNAc", "outline": "as §1"}, "[5]": {"biological_target": "Gal(b1-4)GlcNAc(b1-6)[Gal(b1-3)]GalNAc", "outline": "as §1"}, "Gal3S(b1-4)GlcNAc6S": {"biological_target": "Gal3S(b1-4)GlcNAc6S", "outline": "as §1"}, "Gal3S6S(b1-4)GlcNAc": {"biological_target": "Gal3S6S(b1-4)GlcNAc", "outline": "as §1"}, "Gal3S6S(b1-4)GlcNAc6S": {"biological_target": "Gal3S6S(b1-4)GlcNAc6S", "outline": "as §1"}, "Gal4S6S(b1-4)GlcNAc": {"biological_target": "Gal4S6S(b1-4)GlcNAc", "outline": "as §1"}, "Gal6S(b1-4)Glc": {"biological_target": "Gal6S(b1-4)Glc", "outline": "as §1"}, "[6]": {"biological_target": "Man(a1-2)Man(a1-3)[Man(a1-6)]Man(a1-6)[Man(a1-2)Man(a1-3)]Man(b1-4)GlcNAc(b1-4)GlcNAc", "outline": "as §1"}, "[7]": {"biological_target": "Neu5Ac(a2-3)Gal(b1-3)[Fuc(a1-4)]GlcNAc", "outline": "as §1"}, "Neu5Ac(a2-3)Gal(b1-4)Glc": {"biological_target": "Neu5Ac(a2-3)Gal(b1-4)Glc", "outline": "as §1"}, "[8]": {"biological_target": "Neu5Ac(a2-6)Gal(b1-4)GlcNAc(b1-3)Gal(b1-4)GlcNAc", "outline": "as §1"}, "[9]": {"biological_target": "Neu5Ac(a2-8)Neu5Ac(a2-3)Gal(b1-4)Glc", "outline": "as §1"}, "[10]": {"biological_target": "Neu5Ac9Ac(a2-6)Gal(b1-4)GlcNAc", "outline": "as §1"}, "[11]": {"biological_target": "Neu5Gc(a2-3)Gal(b1-3)GlcNAc", "outline": "as §1"}},
  "note": "The entries come from a sample that favours the strongest signals as a whole.",
  "data": [
    {"binder": "Siglec 6 (Homo sapiens), O43699 (protein) MLPLLLPLLWAGALAQERRFQLEGPESLTVQEGLCVLVPCRLPTTLPASYYGYGYWFLEGADVPVATNDPDEEVQEETRGRFHLLWDPRRKNCSLSIRDARRRDNAAYFFRLKSKWMKYGYTSSKLSVRVMALTHRPNISIPGTLESGHPSNLTCSVPWVCEQGTPPIFSWMSAAPTSLGPRTTQSSVLTITPRPQDHSTNLTCQVTFPGAGVTMERTIQLNVSYAPQKVAISIFQGNSAAFKILQNTSSLPVLEGQALRLLCDADGNPPAHLSWFQGFPALNATPISNTGVLELPQVGSAEEGDFTCRAQHPLGSLQISLSLFVHWKPEGRAGGVLGAVWGASITTLVFLCVCFIFRVKTRRKKAAQPVQNTDDVNPVMVSGSRGHQHQFQTGIVSDHPAEAGPISEDEQELHYAVLHFHKVQPQEPKVTDTEYSEIKIHK", "values": [
      {"measurement": "glycan array binding signal (z-score)", "setting": "[1]", "result": -0.259},
      {"measurement": "glycan array binding signal (z-score)", "setting": "[2]", "result": 1.21},
      {"measurement": "glycan array binding signal (z-score)", "setting": "Gal(a1-2)Gal", "result": -0.328},
      {"measurement": "glycan array binding signal (z-score)", "setting": "Gal(a1-3)Gal(b1-3)GlcNAc", "result": -0.366},
      {"measurement": "glycan array binding signal (z-score)", "setting": "Gal(a1-4)GlcNAc", "result": -0.074},
      {"measurement": "glycan array binding signal (z-score)", "setting": "[3]", "result": -0.381},
      {"measurement": "glycan array binding signal (z-score)", "setting": "[4]", "result": -0.29},
      {"measurement": "glycan array binding signal (z-score)", "setting": "[5]", "result": -0.521},
      {"measurement": "glycan array binding signal (z-score)", "setting": "Gal3S(b1-4)GlcNAc6S", "result": 3.66},
      {"measurement": "glycan array binding signal (z-score)", "setting": "Gal3S6S(b1-4)GlcNAc", "result": 5.12},
      {"measurement": "glycan array binding signal (z-score)", "setting": "Gal3S6S(b1-4)GlcNAc6S", "result": 6.44},
      {"measurement": "glycan array binding signal (z-score)", "setting": "Gal4S6S(b1-4)GlcNAc", "result": 3},
      {"measurement": "glycan array binding signal (z-score)", "setting": "Gal6S(b1-4)Glc", "result": 0.086},
      {"measurement": "glycan array binding signal (z-score)", "setting": "[6]", "result": -0.209},
      {"measurement": "glycan array binding signal (z-score)", "setting": "[7]", "result": -0.566},
      {"measurement": "glycan array binding signal (z-score)", "setting": "Neu5Ac(a2-3)Gal(b1-4)Glc", "result": -0.332},
      {"measurement": "glycan array binding signal (z-score)", "setting": "[8]", "result": -0.476},
      {"measurement": "glycan array binding signal (z-score)", "setting": "[9]", "result": -0.16},
      {"measurement": "glycan array binding signal (z-score)", "setting": "[10]", "result": -0.211},
      {"measurement": "glycan array binding signal (z-score)", "setting": "[11]", "result": -0.386}
    ]}
  ]
}
